{
  "source": "PubChem BioAssay (Tox21)",
  "note": "Records with an inconclusive call do not appear. Entries that show only a call come without a potency. Active and inactive are the calls of the source. Calls follow the shape of the dose curve; as a rule, active = well fitted curve in the direction sought with a large enough effect in the repeat runs; inconclusive = weak or mixed curves; inactive = no such curve, though single readings can be large; an effect the other way counts as inactive or inconclusive.",
  "data": [
    {"molecular_target": "Androgen receptor (Homo sapiens) (UniProt P10275)", "sequence (P10275 whole entry, looked up)": "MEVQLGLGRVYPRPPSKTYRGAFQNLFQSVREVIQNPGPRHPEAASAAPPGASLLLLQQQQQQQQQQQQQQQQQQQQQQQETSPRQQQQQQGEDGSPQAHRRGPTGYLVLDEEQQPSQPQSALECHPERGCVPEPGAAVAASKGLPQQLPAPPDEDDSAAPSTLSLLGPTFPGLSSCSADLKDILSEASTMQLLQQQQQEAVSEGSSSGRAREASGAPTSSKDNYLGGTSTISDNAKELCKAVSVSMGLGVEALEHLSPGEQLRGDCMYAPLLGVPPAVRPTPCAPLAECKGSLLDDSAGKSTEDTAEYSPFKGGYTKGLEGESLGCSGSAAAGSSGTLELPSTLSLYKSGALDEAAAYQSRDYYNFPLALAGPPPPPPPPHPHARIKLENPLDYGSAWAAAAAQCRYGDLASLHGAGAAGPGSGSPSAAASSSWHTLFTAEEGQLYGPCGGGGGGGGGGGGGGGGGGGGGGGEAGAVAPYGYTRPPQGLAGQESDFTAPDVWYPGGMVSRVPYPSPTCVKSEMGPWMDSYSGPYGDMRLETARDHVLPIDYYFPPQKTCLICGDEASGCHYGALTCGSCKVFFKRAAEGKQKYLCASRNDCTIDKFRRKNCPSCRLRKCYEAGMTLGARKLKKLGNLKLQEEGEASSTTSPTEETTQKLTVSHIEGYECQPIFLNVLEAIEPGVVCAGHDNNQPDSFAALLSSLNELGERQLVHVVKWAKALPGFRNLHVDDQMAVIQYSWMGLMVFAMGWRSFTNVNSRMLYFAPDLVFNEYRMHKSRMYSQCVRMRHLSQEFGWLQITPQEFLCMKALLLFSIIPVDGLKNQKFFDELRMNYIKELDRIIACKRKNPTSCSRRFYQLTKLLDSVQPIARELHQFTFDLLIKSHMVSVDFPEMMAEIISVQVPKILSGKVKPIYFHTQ", "assay": "qHTS assay to identify small molecule agonists of the androgen receptor (AR) signaling pathway using the MDA cell line (AID 743040; also: nearly all actives have a fitted effect of over 20% in size)", "conditions": "MDA-kb2 AR-luc cells, MMTV luciferase, 16 h; series mostly up to 70.3 µM", "procedure,_shortened": "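MDA-kb2 breast carcinoma cells stably carrying an MMTV-driven luciferase reporter (AR- and GR-responsive) were seeded and held 5 h at 37C, 0% CO2, then exposed to compounds in DMSO for 16 h. Luminescence was read 30 min after ONE-Glo addition.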", "values": [
      {"smiles": "O=C(c1ccccc1)c1ccc(O)cc1", "Potency": "inactive"},
      {"smiles": "COC(=O)C1=C(C)NC(C)=C(C(=O)OC(C)(C)CN(C)CCC(c2ccccc2)c2ccccc2)C1c1cccc([N+](=O)[O-])c1", "note": "(stereo not given)", "Potency": "inactive"},
      {"smiles": "O=S(=O)(Cl)c1c(Cl)cccc1Cl", "Potency": "inactive"},
      {"smiles": "O=C(O)c1cc(Cl)cc(Cl)c1O", "Potency": "inactive"},
      {"smiles": "Nc1c(Cl)cc(Cl)cc1[N+](=O)[O-]", "Potency": "inactive"},
      {"smiles": "COc1cc(OC)c2ccc(=O)oc2c1", "Potency": "inactive"}
    ]},
    {"test_system": "not listed separately", "assay": "qHTS assay to identify small molecule antagonists of the androgen receptor (AR) signaling pathway using the MDA cell line - cell viability counter screen (AID 743041; also: nearly all actives have a fitted effect of over 45% in size; also: potency is read from the fitted curve at half-maximal effect)", "conditions": "MDA-kb2 viability, CellTiter-Fluor, 16 h, cells co-treated with R1881 androgen agonist; series mostly up to 70.3 µM", "procedure,_shortened": "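MDA-kb2 AR-luc human breast carcinoma cells (MMTV-luciferase, AR/GR responsive) were treated with compounds plus R1881 agonist for 16 h at 37 °C. Viability was read as CellTiter-Fluor fluorescence in the same wells as the reporter assay.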", "values": [
      {"smiles": "COC(=O)c1sccc1S(N)(=O)=O", "Potency": "inactive"},
      {"smiles": "Nc1nc2ccc(OC(F)(F)F)cc2s1", "Potency": "inactive"},
      {"smiles": "O=C(c1ccccc1)c1ccc(O)cc1", "Potency": "inactive"},
      {"smiles": "CC(C)(O)c1coc(S(=O)(=O)NC(=O)Nc2c3c(cc4c2CCC4)CCC3)c1", "Potency": "inactive"},
      {"smiles": "CCCCCCCCCCCSCC(=O)O", "Potency": "inactive"},
      {"smiles": "CC(=O)OCCC(C)CC(C)(C)C", "note": "(stereo not given)", "Potency": "inactive"},
      {"smiles": "C=C(C)c1ccccc1", "Potency": "inactive"},
      {"smiles": "CC/C=C\\C/C=C\\C/C=C\\CCCCCCCC(=O)OCC", "Potency": "inactive"},
      {"smiles": "CCCCCCCC/C=C\\CCCCCCCC(=O)OCCO", "Potency": "inactive"},
      {"smiles": "Oc1ccc2c(c1)Cc1ccccc1-2", "Potency": "inactive"},
      {"smiles": "CO[C@@H]1[C@@H](OC)[C@H](C)[C@@](O)(CC(=O)O)O[C@H]1[C@H](C)[C@H]1O[C@@]2(CC[C@@](C)([C@H]3CC[C@@](C)([C@@H]4O[C@@H]([C@H]5O[C@](C)(O)[C@H](C)C[C@@H]5C)C[C@@H]4OC4C[C@H](OC)[C@@H](OC)[C@H](C)O4)O3)O2)C[C@H](O)[C@H]1C", "note": "(stereo not given in full)", "Potency": "1.06 µM (active)"},
      {"smiles": "COc1ccc(CCN(C)CCCN2CCc3cc(OC)c(OC)cc3CC2=O)cc1OC", "Potency": "inactive"},
      {"smiles": "O=C(CCS)OCC(COC(=O)CCS)(COC(=O)CCS)COC(=O)CCS", "Potency": "inactive"},
      {"smiles": "COc1cc(S(=O)(=O)Nc2ccccc2)c(OC)cc1N", "Potency": "inactive"},
      {"smiles": "O=C(O)c1cccc(C[C@@H]2COc3ccc(OCc4nc5cc(F)ccc5s4)cc3[C@@H]2O)c1", "Potency": "inactive"},
      {"smiles": "CC(C)OC(=O)c1ccccc1C(=O)OC(C)C", "Potency": "inactive"},
      {"smiles": "CCN(Cc1cccc(S(=O)(=O)O)c1)c1ccc(C(=C2C=CC(=[N+](CC)Cc3cccc(S(=O)(=O)O)c3)C=C2)c2ccccc2S(=O)(=O)[O-])cc1", "Potency": "38.7 µM (active)"},
      {"smiles": "CC(C)C(O)C(C)(C)CO", "note": "(stereo not given)", "Potency": "inactive"},
      {"smiles": "[Cl][Nd]([Cl])[Cl]", "Potency": "inactive"},
      {"smiles": "Cc1ccccc1S(N)(=O)=O", "Potency": "inactive"},
      {"smiles": "Cc1ccc2c(c1[N+](=O)[O-])C(=O)c1ccccc1C2=O", "Potency": "inactive"},
      {"smiles": "CCN(CC)CCOC(=O)C(c1ccccc1)c1ccccc1", "Potency": "inactive"},
      {"smiles": "COC(=O)C1=C(C)NC(C)=C(C(=O)OC(C)(C)CN(C)CCC(c2ccccc2)c2ccccc2)C1c1cccc([N+](=O)[O-])c1", "note": "(stereo not given)", "Potency": "inactive"},
      {"smiles": "O=S(=O)(Cl)c1c(Cl)cccc1Cl", "Potency": "inactive"},
      {"smiles": "O=C(/C=C/c1ccc([N+](=O)[O-])cc1)c1ccccc1", "Potency": "inactive"},
      {"smiles": "c1ccc(CNc2ncnc3c2ncn3C2CCCCO2)cc1", "note": "(stereo not given)", "Potency": "inactive"},
      {"smiles": "CC(=O)Oc1cccc(O)c1", "Potency": "inactive"},
      {"smiles": "O=C(O)c1cc(Cl)cc(Cl)c1O", "Potency": "inactive"},
      {"smiles": "CS(=O)(=O)c1ccc([C@@H](C[C@H]2CCC(=O)C2)C(=O)Nc2cnccn2)cc1Cl", "Potency": "inactive"},
      {"smiles": "Cc1c(C2(c3cc(Br)c(O)c(Br)c3C)OS(=O)(=O)c3ccccc32)cc(Br)c(O)c1Br", "Potency": "23.6 µM (active)"},
      {"smiles": "O=C1c2ccccc2C(=O)c2c(O)ccc(O)c21", "Potency": "inactive"},
      {"smiles": "Nc1c(Cl)cc(Cl)cc1[N+](=O)[O-]", "Potency": "inactive"},
      {"smiles": "CC(C)(C)C(O)/C=C/c1ccc2c(c1)OCO2", "note": "(stereo not given)", "Potency": "inactive"},
      {"smiles": "COc1cc(OC)c2ccc(=O)oc2c1", "Potency": "inactive"}
    ]}
  ]
}
